# Results taken from PubChem BioAssay (NCATS).
# Results filed as inconclusive are left out. Entries that show only a call come without a potency. The source made the active and inactive calls. Unless noted, the call rests on the fitted dose curve; in most records, active means well fitted inhibition curve with a large enough effect; inconclusive means small, poorly fitted or top-dose-only effect; inactive means flat fitted curve, though single readings scatter.
# Key:
# [1] = P-glycoprotein substrates identified in KB-8-5-11 adenocarcinoma cell line, qHTS therapeutic library screen (AID 1346987); further: nearly all actives have a fitted effect of over 65% in size
# Method in brief: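 Steps: plate 500 KB-8-5-11 cells/well in DMEM + 10% FCS (colchicine removed); pin compounds in dose-response; incubate 72 h, 37 degree C, 5% CO2; add CellTiter-Glo, 5 min; read luminescence.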
# [2] = qHTS for Inhibitors of the Functional Ribonucleoprotein Complex (vRNP) of Lassa (LASV) Arenavirus: LASV Primary Screen - GLuc reporter signal (AID 1347082; calls by dose curve; tested in HEK293 reporter line; further: nearly all actives have a fitted effect of over 60% in size; further: potency means the concentration at half of the fitted maximal effect)
# [3] = system: Zika virus NS2B-NS3 protease; assay: Primary screen GU AMC qHTS for Zika virus inhibitors (AID 1347154); further: nearly all actives have a fitted effect of over 70% in size
# Method in brief: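 Fluorogenic AMC-substrate cleavage by noncovalent NS2B-NS3 protease complex (25 nM, pH 8.0 Tris buffer with Tween 20) followed for 15 minutes at room temperature (~20% conversion). Percent inhibition from ex340/em450 signal change, fitted by 4-parameter Hill equation.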
# [4] = molecular target: Catechol O-methyltransferase (Homo sapiens) (UniProt P21964); assay: Confirmatory Screen for Target Class Profiling of Small Molecule Inhibitors of Methyltransferases (AID 1745852; calls by dose curve); conditions: MTase-Glo luminescence, SAH detection, recombinant enzyme; measured here: COMT max response; stronger effect = lower value
# [5] = molecular target: Guanidinoacetate N-methyltransferase (Homo sapiens) (UniProt Q14353); assay: as above; conditions: activity change, negative = inhibition: at 57.3 µM (top of the series) unless noted
# [6] = molecular target: Nicotinamide N-methyltransferase (Homo sapiens) (UniProt P40261); assay: as above; conditions: MTase-Glo luminescence, SAH detection, recombinant enzyme; measured here: NNMT max response; stronger effect = lower value
# [7] = molecular target: Phenylethanolamine N-methyltransferase (Homo sapiens) (UniProt P11086); assay: as above; conditions: MTase-Glo luminescence, SAH detection, recombinant enzyme; measured here: PNMT max response; stronger effect = lower value
# [8] = molecular target: Glutathione peroxidase 1 (Homo sapiens) (UniProt P07203); assay: Primary qHTS Assay for Inhibitors of Recombinant Selenoprotein Glutathione Peroxidase 1 (GPX1) (AID 1845191); further: nearly all actives have a fitted effect of over 65% in size
# Method in brief: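 10 nM GPX1 + cpd, 30 min RT; start w/ 1 mM GSH, 0.5 mM cumene hydroperoxide, 0.5 mM NADPH, 100 nM GR, 0.01% BSA; buffer 50 mM Tris-HCl pH 7.5, 2 mM EDTA, 150 mM NaCl; Fl 340/450, 0 & 15 min.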
# Sequence of Phenylethanolamine N-methyltransferase (Homo sapiens) (P11086 whole entry, looked up): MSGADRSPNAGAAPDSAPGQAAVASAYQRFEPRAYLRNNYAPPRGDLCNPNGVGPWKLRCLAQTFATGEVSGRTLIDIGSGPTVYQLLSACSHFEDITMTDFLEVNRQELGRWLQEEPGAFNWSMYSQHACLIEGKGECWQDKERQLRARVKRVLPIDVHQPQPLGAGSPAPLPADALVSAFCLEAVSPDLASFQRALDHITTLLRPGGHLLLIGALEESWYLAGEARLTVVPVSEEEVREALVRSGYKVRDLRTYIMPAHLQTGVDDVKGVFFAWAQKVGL
# Sequence of Catechol O-methyltransferase (Homo sapiens) (P21964 whole entry, looked up): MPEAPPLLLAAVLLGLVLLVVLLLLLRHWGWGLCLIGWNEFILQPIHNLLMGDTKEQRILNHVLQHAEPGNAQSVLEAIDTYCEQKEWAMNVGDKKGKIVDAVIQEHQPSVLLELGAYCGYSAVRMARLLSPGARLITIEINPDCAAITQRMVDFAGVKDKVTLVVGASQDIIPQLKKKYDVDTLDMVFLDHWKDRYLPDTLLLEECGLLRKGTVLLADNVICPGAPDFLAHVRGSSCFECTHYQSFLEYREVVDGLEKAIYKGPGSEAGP
# Sequence of Nicotinamide N-methyltransferase (Homo sapiens) (P40261 whole entry, looked up): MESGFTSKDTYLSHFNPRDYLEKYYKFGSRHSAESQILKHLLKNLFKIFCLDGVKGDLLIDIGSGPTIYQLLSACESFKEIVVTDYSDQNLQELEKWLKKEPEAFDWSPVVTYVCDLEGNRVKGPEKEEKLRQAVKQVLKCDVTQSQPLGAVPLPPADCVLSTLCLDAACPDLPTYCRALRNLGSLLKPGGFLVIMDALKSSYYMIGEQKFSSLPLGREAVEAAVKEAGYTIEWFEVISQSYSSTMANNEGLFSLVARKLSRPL
# Sequence of Glutathione peroxidase 1 (Homo sapiens) (P07203 whole entry, looked up): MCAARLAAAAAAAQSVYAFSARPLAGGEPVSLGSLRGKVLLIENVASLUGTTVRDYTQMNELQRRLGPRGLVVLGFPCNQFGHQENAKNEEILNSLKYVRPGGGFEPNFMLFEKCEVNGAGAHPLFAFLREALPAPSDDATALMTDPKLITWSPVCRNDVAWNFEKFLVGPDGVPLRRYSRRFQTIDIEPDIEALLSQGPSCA
SMILES,Potency [1],Potency [2],Potency [3],activity [4] [%],Potency [5],activity [6] [%],activity [7] [%],Potency [8]
O=C1NC(=O)c2c1c1c3ccccc3[nH]c1c1[nH]c3ccccc3c21,inactive,inactive,inactive,-2.49,inactive,-2.73,-3.39,inactive
O=C1C=CC(O)(c2cc(=O)c3c(O)cc(O)cc3o2)C=C1,–,17.8 µM (active),–,–,–,–,–,–
